According to PubChem BioAssay (NCATS):
Values joined by “and” are separate entries in the source; they are usually repeats but may differ in a detail not shown here. Equal entries are not always repeated. Records with an inconclusive call do not appear. Entries that show only a call come without a potency. Unmarked numbers belong to inactive results. Active and inactive are the calls of the source. The call rests on the fitted dose curve; in most records, active means well fitted curve in the direction sought with a large enough effect; inconclusive means small, poorly fitted or top-dose-only effect, or another doubt; inactive means no such curve, though single readings can be large; an effect the other way counts as inactive or inconclusive.

How the values were obtained:
[1] = molecular target: Cellular tumor antigen p53 (Homo sapiens) (UniProt P04637); test: Primary qHTS for small molecule compounds that upregulate eGFP-tagged delta133p53alpha (in N-terminal) cells. (AID 2060322); details: NCI-H358 eGFP-delta133p53alpha fluorescence, 24 h; activation: active compounds read high; further: series mostly up to about 56 µM; nearly all actives have a fitted effect of over 75% in size
Chain of Cellular tumor antigen p53 (Homo sapiens) (P04637 whole entry, looked up): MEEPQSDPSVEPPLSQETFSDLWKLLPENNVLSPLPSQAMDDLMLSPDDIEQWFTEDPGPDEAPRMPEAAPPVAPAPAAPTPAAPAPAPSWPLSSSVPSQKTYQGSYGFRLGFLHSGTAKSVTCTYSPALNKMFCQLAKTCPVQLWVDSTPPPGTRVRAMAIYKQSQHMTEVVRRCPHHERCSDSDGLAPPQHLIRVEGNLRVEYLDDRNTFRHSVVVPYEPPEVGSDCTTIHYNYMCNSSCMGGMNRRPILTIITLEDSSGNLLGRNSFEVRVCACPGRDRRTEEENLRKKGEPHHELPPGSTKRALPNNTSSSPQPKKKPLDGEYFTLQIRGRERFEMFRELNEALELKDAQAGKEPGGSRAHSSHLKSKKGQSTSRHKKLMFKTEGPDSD
Summary of the method: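 NCI-H358 cells pre-induced 24 h with 10 ng/ml doxycycline to express N-terminal eGFP-delta133p53alpha, then dosed 24 h at 37C without doxycycline; fixed, Hoechst-stained, GFP intensity by laser scanning cytometry, normalized to DMSO (0%) and 57.5 uM 5-azacytidine (100%).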

[2] = BET inhibitor-based combinations targeting novel dependencies in MECOM-rearranged (r) AML: SET-2 cell line (AID 2202231); details: SET-2 AML cells viability, CellTiter-Glo luminescence, 48 h; viability: active compounds read low, concentration not given here; further: nearly all actives have a fitted effect of over 35% in size; further: potency means the concentration at half of the fitted maximal effect
Summary of the method: (§1)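 Each compound was tested at eleven concentrations on cells seeded at 500/well. After two days' incubation, ATP-based luminescence reported viability; responses relative to DMSO and blank wells yielded AUC and cell-line-centred Z-AUC.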

[3] = BET inhibitor-based combinations targeting novel dependencies in MECOM-rearranged (r) AML: OCI-AML3 cell line (AID 2202232); details: Potency: OCI-AML3 viability; further: nearly all actives have a fitted effect of over 35% in size; further: potency means the concentration at half of the fitted maximal effect
Summary of the method: as §1

[4] = BET inhibitor-based combinations targeting novel dependencies in MECOM-rearranged (r) AML: MV-4-11 cell line (AID 2202233); further: nearly all actives have a fitted effect of over 45% in size; further: potency means the concentration at half of the fitted maximal effect
Summary of the method: (§2)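 First, 500 cells per well were seeded; next, drugs were pinned as 11-point doses; then plates sat 48 hr in the incubator; finally CellTiter-Glo was added and luminescence read, with AUC and Z-AUC computed.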

[5] = BET inhibitor-based combinations targeting novel dependencies in MECOM-rearranged (r) AML: HNT-34 cell line (AID 2202234); further: nearly all actives have a fitted effect of over 35% in size; further: potency means the concentration at half of the fitted maximal effect
Summary of the method: as §2

[6] = BET inhibitor-based combinations targeting novel dependencies in MECOM-rearranged (r) AML: UCSD-AML1 cell line (AID 2202235); further: nearly all actives have a fitted effect of over 40% in size; further: potency means the concentration at half of the fitted maximal effect
Summary of the method: as §2

[7] = BET inhibitor-based combinations targeting novel dependencies in MECOM-rearranged (r) AML: AML-194 cell line (AID 2202237; further: nearly all actives have a fitted effect of over 40% in size; further: potency means the concentration at half of the fitted maximal effect)
Summary of the method: as §1

[8] = BET inhibitor-based combinations targeting novel dependencies in MECOM-rearranged (r) AML: AML-191 cell line (AID 2202236; further: nearly all actives have a fitted effect of over 35% in size; further: potency means the concentration at half of the fitted maximal effect)
Summary of the method: as §1

Row | SMILES | activation [1] | Potency [2] | Potency [3] | Potency [4] | Potency [5] | Potency [6] | Potency [7] | viability [2] [%] | Potency [8]
1 | NS(=O)(=O)c1cccc2c1C(=O)c1cccc(O)c1C2=O | -16% | 2.95 µM (active) | 1.66 µM (active) | 0.332 µM (active) | 1.86 µM (active) | 2.09 µM (active) | 2.63 µM (active) |  | 
2 | Cc1nc(-c2ccc(OCC(C)C)c(C#N)c2)sc1C(=O)O | 4.32% and -8.37% |  | inactive | inactive | inactive | inactive | inactive | 109 | inactive
3 | Nc1ccn([C@@H]2CS[C@H](CO)O2)c(=O)n1 | -9.96% |  | inactive | inactive | inactive | inactive | inactive | 113 | inactive
4 | CCCc1nc2c(C)cc(-c3nc4ccccc4n3C)cc2n1Cc1ccc(-c2ccccc2C(=O)O)cc1 | -6.69% and 11.8% |  | inactive | inactive | inactive | inactive | inactive | 120 | inactive
5 | O=NN(CCCl)C(=O)NC1CCCCC1 | -3.35% and 3.74% |  | inactive | inactive | inactive | inactive | inactive | 112 | 
6 | O=C(O)C1=CC(O)C(O)[C@H](O)C1 (stereo partly drawn) | 16.4% |  | inactive | inactive | inactive | inactive | inactive | 115 | 
7 | C=C(C)[C@@H]1CC[C@]2(C(=O)O)CC[C@]3(C)[C@H](CC[C@@H]4[C@@]5(C)CC[C@H](O)C(C)(C)[C@@H]5CC[C@]43C)[C@@H]12 | 7.46% |  | inactive | inactive | inactive | inactive | inactive | 115 | inactive
8 | Cc1cc(C2CCCCC2)n(O)c(=O)c1 | 25.4% | 18.6 µM (active) | 10.5 µM (active) | 4.17 µM (active) | 10.5 µM (active) | 16.6 µM (active) | 10.5 µM (active) |  | 11.8 µM (active)
9 | CCCCCOC(=O)Nc1nc(=O)n([C@@H]2O[C@H](C)[C@@H](O)[C@H]2O)cc1F | -37.9% |  | inactive | inactive | inactive | inactive | inactive | 110 | 
10 | COc1cccc(OC)c1-c1cc(C(=O)NC2(C(=O)O)C3CC4CC(C3)CC2C4)nn1-c1ccnc2cc(Cl)ccc12 (stereo not drawn) | -14.3% |  | inactive | inactive | inactive | inactive | inactive | 114 | inactive
11 | COC(=O)Nc1cc(Nc2cc(NC3CC3)c3ncc(C#N)n3n2)c(Cl)c(N2CCN(C)CC2)c1 | -10.3% | 2.95 µM (active) | 3.32 µM (active) | 0.833 µM (active) | 1.32 µM (active) | 2.63 µM (active) | 2.63 µM (active) |  | 2.63 µM (active)
12 | CC1(C)CCC2=C(O1)c1ccccc1C(=O)C2=O | -0.948% | 18.6 µM (active) | 18.6 µM (active) | 18.6 µM (active) | 16.6 µM (active) | 9.34 µM (active) | 26.3 µM (active) |  | 
13 | Nc1nc(-c2nn(Cc3ccccc3F)c3ncccc23)nc(N)c1N1CCOCC1 | 6.49% |  | 0.0018 µM (active) | inactive | inactive | inactive | inactive | 123 | inactive
14 | CCOC(=O)[C@H](CCc1ccccc1)N[C@@H](C)C(=O)N1CCC[C@H]1C(=O)O | 0% |  | inactive | inactive | inactive | inactive | inactive | 92.2 | inactive
15 | O=C(O)c1cn(-c2ccc(F)cc2)c2cc(N3CCNCC3)c(F)cc2c1=O | -9.7% |  | inactive | inactive | inactive | inactive | inactive | 96.6 | inactive
16 | c1cc(-c2cnn3cc(-c4ccc(OCCN5CCCCC5)cc4)cnc23)ccn1 | 46.6% | 8.33 µM (active) | 8.33 µM (active) | 0.0833 µM (active) | 1.66 µM (active) | 9.34 µM (active) | 9.34 µM (active) |  | 8.33 µM (active)
17 | Nc1ncnc2ccccc12 | 22.8% |  | inactive | inactive | inactive | inactive | inactive | 115 | 
18 | Nc1cc(C(Cl)=C(Cl)Cl)c(S(N)(=O)=O)cc1S(N)(=O)=O | 44.6% |  | inactive | inactive | inactive | inactive | inactive | 111 | inactive
